Test results published in PubChem BioAssay AID1159580 (chemical genetic matrix, 2015).
Out of some 5,500 compounds screened, about 2,000 (36%) were called active. Roughly 18% stayed inconclusive and do not appear here. Cut-off read from the data, not from the text of the source: active = normalized growth mostly below about 0.91 (no sharp cut-off); inconclusive = no clear call, values can overlap the other calls; inactive = mostly above about 0.92. The list shows a part of the results.

Experiment: chemical genetic growth profiling, strain panel (AID 1159580);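 note: tested at 20 µM; growth read once vehicle control cultures reached saturation at 30 °C; 1 = growth at the plate median or of vehicle wells; lower values mean less growth of the strain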
Conditions: growth OD

Measured: normalized growth

Nc1ncnc2nc[nH]c12
active: S. cerevisiae deletion strains, locus YKR001C, strain vps1, stronger effect = lower value 0.319 | S. cerevisiae deletion strains, locus YLR039C, strain RIC1, stronger effect = lower value 0.443 | S. cerevisiae deletion strains, locus YLR262C, strain YPT6, stronger effect = lower value 0.514 | S. cerevisiae deletion strains, locus YLR268W, strain sec22, stronger effect = lower value 0.795 | S. cerevisiae deletion strains, locus YLR330W, strain CHS5, stronger effect = lower value 0.842 | S. cerevisiae deletion strains, locus YLR418C, strain cdc73, stronger effect = lower value 0.612 | S. cerevisiae deletion strains, locus YMR223W, strain ubp8, stronger effect = lower value 0.846 | S. cerevisiae deletion strains, locus YNL233W, strain BNI4, stronger effect = lower value 0.695 | S. cerevisiae deletion strains, locus YNL307C, strain MCK1, stronger effect = lower value 0.591 | S. cerevisiae deletion strains, locus YOL147C, strain pex11, stronger effect = lower value 0.834 | S. cerevisiae deletion strains, locus YOR144C, strain elg1, stronger effect = lower value 0.885 | S. cerevisiae deletion strains, locus YOR184W, strain ser1, stronger effect = lower value 0.708 | S. cerevisiae deletion strains, locus YPR163C, strain tif3, stronger effect = lower value 0.889 | S. cerevisiae deletion strains, strain wtn01, stronger effect = lower value 0.841 | S. cerevisiae strains, strain wild type, stronger effect = lower value 0.879
inactive: S. cerevisiae deletion strains, locus YJR066W, strain TOR1, stronger effect = lower value 0.966 | S. cerevisiae deletion strains, locus YKL009W, strain mrt4, stronger effect = lower value 0.942 | S. cerevisiae deletion strains, locus YKL068W, stronger effect = lower value 1.03 | S. cerevisiae deletion strains, locus YKL085W, strain MDH1 (second series), stronger effect = lower value 1.01 | S. cerevisiae deletion strains, locus YKL085W, strain MDH1, stronger effect = lower value 1.01 | S. cerevisiae deletion strains, locus YKL160W, strain elf1, stronger effect = lower value 0.995 | S. cerevisiae deletion strains, locus YKR026C, strain gcn3, stronger effect = lower value 0.996 | S. cerevisiae deletion strains, locus YKR091W, strain srl3, stronger effect = lower value 0.99 | S. cerevisiae deletion strains, locus YLL001W, strain dnm1, stronger effect = lower value 0.965 | S. cerevisiae deletion strains, locus YLL026W, stronger effect = lower value 0.994 | S. cerevisiae deletion strains, locus YLL041C, strain sdh2, stronger effect = lower value 0.991 | S. cerevisiae deletion strains, locus YLR027C, strain aat2, stronger effect = lower value 0.997 | S. cerevisiae deletion strains, locus YLR058C, strain SHM2, stronger effect = lower value 0.908 | S. cerevisiae deletion strains, locus YLR102C, strain apc9, stronger effect = lower value 0.997 | S. cerevisiae deletion strains, locus YLR113W, strain HOG1, stronger effect = lower value 1.04 | S. cerevisiae deletion strains, locus YLR221C, strain rsa3, stronger effect = lower value 0.964 | S. cerevisiae deletion strains, locus YLR258W, strain gsy2, stronger effect = lower value 0.985 | S. cerevisiae deletion strains, locus YLR262C, strain YPT6 (second series), stronger effect = lower value 1.01 | S. cerevisiae deletion strains, locus YLR320W, strain mms22, stronger effect = lower value 0.973 | S. cerevisiae deletion strains, locus YLR342W, strain FKS1 (second series), stronger effect = lower value 0.864 | S. cerevisiae deletion strains, locus YLR342W, strain FKS1, stronger effect = lower value 0.983 | S. cerevisiae deletion strains, locus YLR357W, strain rsc2, stronger effect = lower value 0.972 | S. cerevisiae deletion strains, locus YLR370C, strain arc18, stronger effect = lower value 0.983 | S. cerevisiae deletion strains, locus YLR371W, strain rom2, stronger effect = lower value 0.985 | S. cerevisiae deletion strains, locus YLR384C, strain iki3, stronger effect = lower value 0.987 | S. cerevisiae deletion strains, locus YML016C, strain PPZ1, stronger effect = lower value 1.04 | S. cerevisiae deletion strains, locus YML032C, strain rad52, stronger effect = lower value 0.972 | S. cerevisiae deletion strains, locus YML120C, strain ndi1, stronger effect = lower value 0.97 | S. cerevisiae deletion strains, locus YML124C, strain tub3, stronger effect = lower value 1 | S. cerevisiae deletion strains, locus YMR058W, strain fet3, stronger effect = lower value 0.994 | S. cerevisiae deletion strains, locus YMR078C, strain ctf18, stronger effect = lower value 0.988 | S. cerevisiae deletion strains, locus YMR125W, strain sto1, stronger effect = lower value 0.978 | S. cerevisiae deletion strains, locus YMR129W, stronger effect = lower value 0.979 | S. cerevisiae deletion strains, locus YMR205C, strain PFK2, stronger effect = lower value 0.968 | S. cerevisiae deletion strains, locus YMR231W, strain pep5, stronger effect = lower value 0.991 | S. cerevisiae deletion strains, locus YMR263W, strain SAP30, stronger effect = lower value 0.932 | S. cerevisiae deletion strains, locus YMR307W, strain GAS1, stronger effect = lower value 1.18 | S. cerevisiae deletion strains, locus YNL067W, strain RPL9B, stronger effect = lower value 0.945 | S. cerevisiae deletion strains, locus YNL071W, strain lat1, stronger effect = lower value 0.988 | S. cerevisiae deletion strains, locus YNL128W, strain TEP1, stronger effect = lower value 0.955 | S. cerevisiae deletion strains, locus YNL183C, strain NPR1, stronger effect = lower value 0.97 | S. cerevisiae deletion strains, locus YNL209W, strain ssb2, stronger effect = lower value 0.984 | S. cerevisiae deletion strains, locus YNL248C, strain rpa49, stronger effect = lower value 0.982 | S. cerevisiae deletion strains, locus YNL250W, strain rad50, stronger effect = lower value 1.01 | S. cerevisiae deletion strains, locus YNL271C, strain bni1, stronger effect = lower value 0.956 | S. cerevisiae deletion strains, locus YNL298W, strain CLA4, stronger effect = lower value 0.956 | S. cerevisiae deletion strains, locus YNL322C, strain KRE1 (second series), stronger effect = lower value 0.982 | S. cerevisiae deletion strains, locus YNL322C, strain KRE1, stronger effect = lower value 0.97 | S. cerevisiae deletion strains, locus YNR049C, strain mso1, stronger effect = lower value 0.982 | S. cerevisiae deletion strains, locus YNR052C, strain pop2, stronger effect = lower value 0.954 | S. cerevisiae deletion strains, locus YOL006C, strain TOP1, stronger effect = lower value 0.783 | S. cerevisiae deletion strains, locus YOL012C, strain htz1 0.719 | S. cerevisiae deletion strains, locus YOR001W, strain rrp6, stronger effect = lower value 1 | S. cerevisiae deletion strains, locus YOR061W, strain CKA2, stronger effect = lower value 0.995 | S. cerevisiae deletion strains, locus YOR069W, strain VPS5, stronger effect = lower value 0.971 | S. cerevisiae deletion strains, locus YOR070C, strain gyp1, stronger effect = lower value 0.981 | S. cerevisiae deletion strains, locus YOR080W, strain dia2, stronger effect = lower value 0.997 | S. cerevisiae deletion strains, locus YOR083W, strain WHI5, stronger effect = lower value 0.981 | S. cerevisiae deletion strains, locus YOR106W, strain vam3, stronger effect = lower value 0.953 | S. cerevisiae deletion strains, locus YOR136W, strain idh2, stronger effect = lower value 0.968 | S. cerevisiae deletion strains, locus YOR231W, strain MKK1, stronger effect = lower value 1.01 | S. cerevisiae deletion strains, locus YOR265W, strain rbl2, stronger effect = lower value 0.987 | S. cerevisiae deletion strains, locus YOR270C, strain vph1, stronger effect = lower value 0.972 | S. cerevisiae deletion strains, locus YOR290C, strain snf2, stronger effect = lower value 0.971 | S. cerevisiae deletion strains, locus YOR316C, strain cot1, stronger effect = lower value 0.995 | S. cerevisiae deletion strains, locus YPL051W, strain arl3, stronger effect = lower value 0.99 | S. cerevisiae deletion strains, locus YPL055C, strain LGE1, stronger effect = lower value 0.796 | S. cerevisiae deletion strains, locus YPL078C, strain atp4, stronger effect = lower value 0.983 | S. cerevisiae deletion strains, locus YPL106C, strain sse1, stronger effect = lower value 0.973 | S. cerevisiae deletion strains, locus YPL240C, strain hsp82, stronger effect = lower value 0.993 | S. cerevisiae deletion strains, locus YPL241C, strain CIN2, stronger effect = lower value 1.01 | S. cerevisiae deletion strains, locus YPL256C, strain CLN2, stronger effect = lower value 1.06 | S. cerevisiae deletion strains, locus YPR119W, strain clb2, stronger effect = lower value 0.987 | S. cerevisiae deletion strains, locus YPR141C, strain kar3, stronger effect = lower value 1.02 | S. cerevisiae deletion strains, locus YPR167C, strain met16, stronger effect = lower value 0.976
